# Results as given in the supplement of paper PMC3334620.
# The full ranking holds about 33,000 sequences; the median of “E-score (-0.5 to 0.5)” is about -0.04, and the highest 2% start at about 0.36. Many of the other results were omitted from the sample, so the highest values are more common in it than they were.
# Biological target: T1, Hmlalpha2 (UniProt P0CY09)
# T1 sequence: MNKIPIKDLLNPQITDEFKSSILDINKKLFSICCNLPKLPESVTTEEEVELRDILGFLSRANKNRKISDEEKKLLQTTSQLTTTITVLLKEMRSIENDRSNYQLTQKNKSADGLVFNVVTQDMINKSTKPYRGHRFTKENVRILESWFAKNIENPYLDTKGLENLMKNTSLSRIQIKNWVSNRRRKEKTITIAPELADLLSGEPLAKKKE
# Test: PBM E-score (8-mer binding enrichment) (E-score (-0.5 to 0.5)); higher = stronger / more preferred TF binding
# Conditions: protein concentration: 200 nM; construct: GST-full length
# Protocol: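 Universal 'all 10-mer' protein binding microarrays (Agilent AMADID 015681) probed with GST-tagged S. cerevisiae TFs (full-length or DBD) made by in vitro transcription/translation (PURExpress), about 100-200 nM. Bound TF was detected with fluorescent anti-GST. Each ungapped 8-mer (which stands for itself and its reverse complement) is scored by the PBM enrichment score (E-score), a modified Wilcoxon-Mann-Whitney statistic from -0.5 to +0.5, computed with the Universal PBM Analysis Suite. Scale: above 0.35 generally sequence-specific binding.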
row,Sequence,PBM E-score
1,GTTTTATA,0.144
2,TATACAAA,0.265
3,ATGTATAC,0.435
4,CGACCGAA,-0.0499
5,AAGTTCCG,-0.0355
6,AACATACG,0.363
7,CATTACCC,-0.00064
8,CAATTACG,0.349
9,GATAACAA,0.324
10,ATTAACGC,0.372
11,GGTGAGTA,0.135
12,ACTTAGGA,-0.0292
13,ATACTCCG,-0.0161
14,ATCTTGTA,0.383
15,CTGTAAAA,0.359
16,CGTAATAA,0.378
17,AGGGAGGC,-0.339
18,CGAGAAAG,-0.0529
19,CACCGCCG,-0.288
20,CATCTGAG,-0.137
21,AAGCCCTA,0.0656
22,AGACATAA,0.143
23,AACAACCG,0.156
24,CATGGGGC,0.0176
25,CAGAGCTC,-0.142

row,Sequence,PBM E-score
1,TACGCGGA,0.312
2,CTTTACGC,0.42
3,AAAAAGGA,-0.00436
4,TTACGCAA,0.391
5,GGCAAAGA,-0.0294
6,GACGGTGA,-0.192
7,ACACGGAT,0.36
8,CAAACACG,0.314
9,CCACGACG,-0.097
10,AAATTACA,0.424
11,AAGAGGGA,-0.246
12,GATGTAAC,0.215
13,CGGTGCGC,-0.279
14,TATACACA,0.437
15,CGTGTTAG,0.431
16,CTGTTTCC,-0.11
17,CTTCTAGC,-0.197
18,CGTTTAGA,-0.00881
19,CGACATAG,0.139
20,ACGGTCCC,-0.356
21,GAATCTTA,-0.127
22,AATATTAC,0.381
23,ACCACGAG,-0.135
24,TATCTACA,0.371
25,AAGGAGCT,-0.163

row,Sequence,PBM E-score
1,GCGACTCA,-0.134
2,TTACAAAA,0.266
3,AAACATAC,0.267
4,TAAACACA,0.379
5,ACATATGT,0.369
6,AACGTGTC,0.263
7,AAACGCGT,0.312
8,GCATTAGA,0.0569
9,TAAGCGCA,0.0443
10,GGTACATA,0.141
11,CGAATACC,-0.0493
12,AGGTAATG,0.226
13,CACATGCC,0.209
14,GTTAACCA,0.285
15,GCGTGGTA,0.0607
16,CCCAAACG,-0.123
17,AAAGATTC,0.196
18,ACCCTAAA,-0.212
19,ATATAGGA,0.0657
20,CGGGTAAA,0.234
21,CCTAAGAG,-0.136
22,ACATAACT,0.325
23,ACCGTGTC,0.264
24,CCCAATCA,-0.113
25,TAGTACAA,0.244

row,Sequence,PBM E-score
1,CTGTATAC,0.247
2,AATCCTTG,0.103
3,GAAGCAAA,0.156
4,GATGTACA,0.379
5,GTTGCGTA,0.378
6,CCAGTGAC,-0.125
7,TCATTACA,0.439
8,CTAATTAC,0.362
9,ATTGGTAG,0.0446
10,GAGGAAGC,-0.231
11,AACTACAC,0.42
12,ACATGGTG,0.414
13,CGTAGAAA,0.31
14,CCTGTTAC,0.176
15,ATGAGCAC,-0.067
16,ACGCGTAC,0.345
17,ACATGATG,0.348
18,ATCACGCG,0.144
19,AGCTGCAG,-0.168
20,GGCTTATA,-0.0133
21,CGTTACAG,-0.0046
22,ACTTTAGA,-0.0293
23,AGTGCCAG,-0.0844
24,GTTACAAC,0.258
25,ACTTGTGA,0.148

row,Sequence,PBM E-score
1,AATACATT,0.329
2,CTGGCGAA,-0.103
3,TGTTTTAA,0.382
4,ATGACACA,0.302
5,ACTTTACC,0.151
6,CGGGGAGA,-0.256
7,ATCATGCG,-0.0811
8,TACACACA,0.43
9,AAGTAAGA,0.0354
10,CGCGTTAA,0.427
11,GACGCTCA,-0.111
12,CAATGTAG,0.172
13,CTTTTCAC,0.0898
14,ACGTTATA,0.275
15,CTTTACAA,0.38
16,GCTATGCA,-0.0142
17,ATCATAAG,-0.00054
18,CGTCCTAA,-0.108
19,CTGTAGAA,0.161
20,GGTAAGCA,-0.0728
21,CGCGTGCA,-0.0161
22,CACACGTA,0.271
23,AGCGTTGG,-0.0565
24,CTGCCTTA,-0.206
25,ACACAACA,0.381

row,Sequence,PBM E-score
1,ACGTTAAG,0.255
2,TGTAAACA,0.461
3,CTGCGTAA,0.417
4,GTTATAGA,0.368
5,ACGATGTA,0.376
6,CATTACTA,0.225
7,GCTGCTTA,-0.0322
8,ATCTCGTA,0.191
9,CACATATA,0.311
10,CACCAGTA,-0.0753
11,GTGATCAC,-0.229
12,GAACATGC,0.272
13,AGGCCAAG,-0.247
14,CAGATTTC,-0.132
15,GCCGTGCA,0.0721
16,CGGTTACA,0.367
17,CGTAAGTC,0.0646
18,CCCCTTCA,-0.233
19,CACATGTC,0.22
20,CGTGTCAG,0.273
21,AGTGTTGA,0.238
22,ACGACATG,0.382
23,ATGTACCC,0.148
24,TCATAGCA,-0.0434
25,CTCGTCAC,-0.0377

row,Sequence,PBM E-score
1,ATGTGTGC,-0.0456
2,ACGTTAAT,0.304
3,ACGTAGAG,0.224
4,CTGTTGTA,0.253
5,AACACAAC,0.409
6,CTTTACTA,0.252
7,AGGTAAGA,-0.0177
8,ACGGCCCC,-0.437
9,GCGTACAC,0.247
10,CCTACTCG,-0.202
11,ATGTATCG,0.323
12,GACACAAC,0.264
13,AATGTAAC,0.296
14,GCGTGTGA,0.284
15,ACACATGT,0.394
16,CAAGTAGG,-0.0322
17,CGTAACAA,0.228
18,GGTTTAAC,0.279
19,AAATTCCT,-0.135
20,GTCGTGCA,0.0844
21,AATTTCAC,0.0769
22,CGTGTAAG,0.467
23,AGGAGATG,-0.157
